We go through 40 molecules from PubChem BioAssay (NCATS).

Results filed as inconclusive are left out. Values without a mark were called inactive. Calls follow the shape of the dose curve; as a rule, active = well fitted cell-killing curve with a large enough effect; inconclusive = small, poorly fitted or top-dose-only effect, or effect the other way; inactive = no such curve, though single readings can be large or run the other way.

A short description of this assay: Cell Viability - LYMP2-004 (AID 966).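 Also: cells exposed to compound for 24 h; plate controls were DMSO only for no effect and tetraoctylammonium bromide control for full effect; nearly all actives have a fitted effect of over 65% in size.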 Particulars: LYMP2-004 lymphoblastoid cell viability, qHTS; series mostly up to 92.2 µM; activity change, negative = cytotoxicity: at the top concentration. The source says: NIH Chemical Genomics Center [NCGC]
NIH Molecular Libraries Screening Centers Network [MLSCN]
National Institutes of Environmental Health Sciences [NIEHS]
National Toxicology Program [NTP]
We have developed a 1536-well cell-based assay for quantitative high throughput screening (qHTS) against a number of cell lines to determine in vitro cytotoxicity of small molecules. This particular assay uses a human lymphoblastoid cell line (LYMP2-004) purchased from Coriell Institute for Medical Research.
NCGC Assay Protocol Summary:
The CellTiter-Glo luminescent cell viability assay (Promega) is a homogeneous method to measure the number of viable cells in culture. The end point readout of this assay is based on quantitation of intracellular ATP, an indicator of metabolic activity, using the luciferase reaction. Luciferase catalyzes the oxidation of beetle Luciferin to oxyluciferin and light in the presence of ATP. The luminescent signal is proportional to amount of ATP present.
Using the CellTiter-Glo luminescent cell viability assay, the amount of cellular ATP was measured in the lymphoblastoid cell line with complete culture medium following compound treatment for 24 hours. The assay was performed in opaque white Kalypsys 1536-well plates. In the screen, tetraoctylammonium bromide was used as positive control. Library compounds were measured for their ability to cause acute toxicity in the cell line, as reflected by a decrease in intracellular ATP levels, in a concentration-dependent manner. […] AC50 values were determined from concentration-response data modeled with the standard Hill equation.
qHTS protocol for CellTiter Glo lymphoblastoid cellular assay
[Step] [Parameter] [Value] [Description]
1. Reagent; 5 uL; 2500 lymphoblastoid cells/well
2. Time; 5 hr; 37 C incubation
4. Controls; 23 nL; Tetraoctylammonium bromide 6.4pM to 92 uM
5. Time; 24 hr; 37 C incubation
6. Reagent; 5 uL; CellTiter Glo reagent
7. Time; 30 min; Room Temperature
8. Detection; Luminescence; Viewlux plate reader
Keywords: cell viability, cytotoxicity, lymphoblastoid cell line, luminescence, NTPHTS, NTPHTS_NCGC, NIEHS, DSSTox, MLSMR, MLSCN, NIH Roadmap, qHTS, NCGC
Take `COc1ccc(N)c(OC)c1`: the “activity change, negative = cytotoxicity” value is 9.89%. Then `CC(C)Nc1ccccc1`, with 5.16%; and `C=C(C)C(=O)OCC(C)O` (stereo not given), with 26.5%; and `C=CC(=O)OCCCC`, with 15.7%. For `CN(C)CCCNCCCN` the value was -19.3%. On to `Nc1ccc(F)cc1F`, for which the “activity change, negative = cytotoxicity” value is -1.38%.

For the molecule `O=C(Cl)c1c(Cl)cccc1Cl`, the “activity change, negative = cytotoxicity” value was 8.15%. Regarding `C=CCn1c(=O)n(CC=C)c(=O)n(CC=C)c1=O`, the “activity change, negative = cytotoxicity” value is 22.9%. With `CCCCC(CC)C(=O)O` (stereo not given), the “activity change, negative = cytotoxicity” value is 3.06%. Then `C=C(C)C1CC=C(C)C(OC(C)=O)C1` (stereo not given), with 0.734%; and `CCOc1cccc(N)c1`, with 6.24%. For `CC(=O)C1(C)CC2=C(CCCC2(C)C)CC1C` (stereo not given) the value was -3.87%; for `CC(C)N=C=NC(C)C`, 4.85%; for `C1CCC2OC2C1` (stereo not given), -0.956%. Take `C1CCCC1`: the “activity change, negative = cytotoxicity” value was 6.11%. Then `CC(C)(C)OCC1CO1` (stereo not given), with 3.38%; and `NCCCCCCN`, with 12.3%. For `CC(C)C=O` the value was 3.71%. Then `Nc1ccccc1[N+](=O)[O-]`, with -13.9%; and `O=Cc1cccc(Br)c1`, with 8.95%; and `COC(=O)CS`, with -3.59%. `CCCCC(CC)CO` (stereo not given): the “activity change, negative = cytotoxicity” value is 11.3%. For `Clc1ccc(Cl)c(Cl)c1Cl`, the “activity change, negative = cytotoxicity” value was 9.1%. As to `Cc1ccc(C)c(N)c1`, the “activity change, negative = cytotoxicity” value was 5.79%.

Take `O=C(O)CN(CC(=O)O)CC(=O)O`: the “activity change, negative = cytotoxicity” value is 3.42%. Take `C=C(C)C(=O)OCCCCCCCCCC`: the “activity change, negative = cytotoxicity” value is 23.8%. For `O=C1OC(=O)c2c(Cl)c(Cl)c(Cl)c(Cl)c21` the value was 2.33%. Then `Cc1cccc2sc(N)nc12`, with -16.5%; and `COc1ccccc1[N+](=O)[O-]`, with 26.8%; and `CCCCC=O`, with 16.2%.

With `Cc1ccc([N+](=O)[O-])c(N)c1`, the “activity change, negative = cytotoxicity” value was -1.63%.

Regarding `Nc1cccc(O)c1`, the “activity change, negative = cytotoxicity” value is 8.45%.

Turning to `CN(C)c1cccc(O)c1`, the “activity change, negative = cytotoxicity” value was 10.9%. As to `OC/C(Br)=C(\Br)CO`, the “activity change, negative = cytotoxicity” value was 13.9%.

As to `C=CCOC(=O)CCCCCCCC`, the “activity change, negative = cytotoxicity” value was -3.51%. Then `Nc1nc(CC(=O)O)cs1`, with 13.1%. `C(=C/c1ccccc1)/c1ccccc1`: the “activity change, negative = cytotoxicity” value was 0.809%. Take `COc1cccc2sc(N)nc12`: the “activity change, negative = cytotoxicity” value was 26.8%. For the molecule `CC(=O)CCc1ccccc1`, the “activity change, negative = cytotoxicity” value was 33.8%. For the molecule `CCCCC(C=O)CC` (stereo not given), the “activity change, negative = cytotoxicity” value was 19.2%.
